# Test results taken from PubChem BioAssay AID1671192 (National Center for Advancing Translational Sciences (NCATS), 2021).
# Records with an inconclusive call do not appear. A number with no mark means an inactive call. Calls come from the whole dose curve; as a rule, active = well fitted curve in the direction sought with a large enough effect; inconclusive = small, poorly fitted or top-dose-only effect, or another doubt; inactive = no such curve, though single readings can be large or run the other way.
# Target: Polyunsaturated fatty acid lipoxygenase ALOX15 (Homo sapiens) (UniProt P16050)
# Assay: Counterscreen qHTS for inhibitors of human arachidonate 12S-lipoxygenase (ALOX12): ALOX15 Assay; note: 0% is about no effect
# Details: purified ALOX15 enzyme activity; series mostly up to 110 µM; activity change, negative = inhibition: at the top concentration
# Source text: Assay Provider: Theodore R. Holman Ph.D.
# University of California, Santa Cruz, California
# Human lipoxygenase 12hLO is a member of the closely related lipoxygenase family of enzymes which catalyze the site-specific oxidation of arachidonic acid to various hormone precursor molecules and as such is a candidate for drug development in a variety of disease areas, such as cancer and inflammation. Inhibition of 12hLO activity was screened by utilizing arachidonic acid as a substrate. The extent of hydroperoxide product formation was measured by a secondary chromogenic reaction in which xylenol orange (XO, Sigma-Aldrich, cat. number 39,818-7) reacts with the ferric ions produced from the reaction between the hydroperoxide and ferrous ions. The Fe (III)-XO complex is characterized with red-shifted absorbance at 560 nm. A purified preparation of human 12hLO was supplied by Dr. Holman laboratory, University of California, Santa Cruz.
# An assay against arachidonate 15-lipoxygenase (ALOX15) was developed to assess selective inhibition against ALOX12. Desired compounds would show potent inhibition against ALOX12 and minimal to no inhibition against ALOX15.
# SEQUENCE No. (e.g., 1, 2, 3, etc.); PARAMETER (e.g., Cells, Incubation, Reagent, etc.); VALUE; DESCRIPTION
# 1; Enzyme; 3 uL; 40 nM ALOX15 (15hLO-1) enzyme solution dispensed in 1536-well Greiner black, clear bottom plates.
# 2; Compound; 23 nL; compounds and controls were added.
# 3; Incubate; 15 min; room temperature.
# 4; Substrate; 1 uL; 50 uM arachidonic acid (final concentration).
# 5; Incubate; 30 min; room temperature.
# 6; Reagent; 4 uL; Fe-XO solution was added to each well.
# 8; Incubation; 30 min; room temperature
# 9; Detector; absorbance; Read 1 at 405 nm absorbance using ViewLux (PerkinElmer) CCD imager.
# 10; Detector; absorbance; Read 2 at 573 nm absorbance using ViewLux (PerkinElmer) CCD imager.
# NOTES (numbers refer to sequence above)
# 1; 40 nM ALOX15 (final concentration) in buffer solution (25 mM Hepes, 0.01% Triton X-100, pH 7.5) was dispensed in columns 1, 2, 5 - 48. Column 1 is neutral (100% activity). Buffer only was dispensed in columns 3 and 4 as no enzyme negative controls. The plates were covered with metal lids with gas-exchange holes.
# 2; Compounds were pin transferred via a Kalypsys Pin Tool (Wako USA) in column 5 - 48. Control compound was transferred in column 2, titration of nordihydroguaiaretic acid (NDGA, Sigma-Aldrich, N5023) with top concentration of 10 mM in DMSO then 1:2 dilution in duplicate. Dilution factor of 23 nL into 4 uL final assay volume.
# 3; Covered assay plates were incubated for 15 min at room temperature.
# 4; Substrate was added to start the reaction; 50 uM arachidonic acid (Sigma-Aldrich, St. Louis, MO) was dispensed throughout the plate.
# 6; Chromogenic detection reagent solution (divalent iron/xylenol orange, Fe-XO) was added to each well: 200 uM xylenol orange, 300 uM ferrous ammonium sulfate prepared freshly in 50 mM sulfuric acid.
# 9, 10; Two absorbance readouts were obtained at 405 nm and at 573 nm using a ViewLux high-throughput CCD plate imager (PerkinElmer). The 573 to 405 (Read 2 / Read 1) absorbance ratio was used to compute reaction progress.
# Sequence of Polyunsaturated fatty acid lipoxygenase ALOX15 (Homo sapiens) (P16050 whole entry, looked up): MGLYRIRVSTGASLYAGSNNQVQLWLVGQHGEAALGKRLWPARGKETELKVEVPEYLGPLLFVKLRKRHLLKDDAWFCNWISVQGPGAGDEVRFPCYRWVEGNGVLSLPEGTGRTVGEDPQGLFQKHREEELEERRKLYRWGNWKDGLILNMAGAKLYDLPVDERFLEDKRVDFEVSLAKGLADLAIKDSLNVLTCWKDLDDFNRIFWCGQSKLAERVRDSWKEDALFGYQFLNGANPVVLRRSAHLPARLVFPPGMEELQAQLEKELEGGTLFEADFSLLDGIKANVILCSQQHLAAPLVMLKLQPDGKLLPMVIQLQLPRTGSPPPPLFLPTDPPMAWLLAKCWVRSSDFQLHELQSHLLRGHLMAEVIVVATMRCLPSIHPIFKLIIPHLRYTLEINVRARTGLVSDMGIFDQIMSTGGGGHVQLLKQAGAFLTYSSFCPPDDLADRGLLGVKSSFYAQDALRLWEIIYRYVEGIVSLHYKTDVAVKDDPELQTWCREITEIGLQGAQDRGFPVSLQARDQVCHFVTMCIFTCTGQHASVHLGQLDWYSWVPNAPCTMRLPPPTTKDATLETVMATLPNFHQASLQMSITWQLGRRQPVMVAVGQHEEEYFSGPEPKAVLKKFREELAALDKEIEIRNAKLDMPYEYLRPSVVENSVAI
row,Compound,"activity change, negative = inhibition"
1,CN(C)C(=O)N1CCn2c(nnc2-c2cncc(Br)c2)C1,-17% [at 146 µM]
2,NCC(=O)N1Cc2ccccc2CC2(CCN(CC3CCNC3)C2)C1 (stereo not given),-0.295% [at 146 µM]
3,O=C(O)CCCC(=O)N1Cc2ccccc2CC2(CCCN2Cc2ccccc2)C1 (stereo not given),-13.6%
4,O=C(c1ccc(C(F)(F)F)cc1)N1CCn2c(nnc2C2CCCNC2)C1 (stereo not given),-17.4%
5,Cc1ccc(CN2CCC3(CC2)Cc2ccccc2CNC3=O)cc1C,-22.2%
6,Cc1cc(C(=O)NC2CCCC2)c2c(C3CCNCC3)noc2n1,-14.4% [at 146 µM]
7,O=Cc1ccc(-c2ccc(O)cc2)cc1,-0.934% [at 233 µM]
8,COc1ccc(-c2cc(C(=O)NCC(C)C)c3c(C4CCCN4)noc3n2)cc1 (stereo not given),-24.7%
9,NCc1ccc(-c2cc(C(F)(F)F)ccc2Cl)cc1,81.7% [at 146 µM]
10,CN1CCC(C(=O)N2Cc3ccccc3CC3(CCCN(CC4CCNCC4)C3)C2)CC1 (stereo not given),-6.02%
11,CNC1CCOc2ccccc21 (stereo not given),-17.1% [at 146 µM]
12,CC1CCCN(c2ncnc3c2CN(C2CCNCC2)C(=O)CN3C)C1 (stereo not given),-19.1%
13,CCCC(=O)N1Cc2ccccc2CC2(CCCN(C)C2)C1 (stereo not given),-26% [at 146 µM]
14,c1ccc2c(c1)CCN2C1CN(Cc2cccc3ccccc23)C1,-7.41% [at 146 µM]
15,CCOCCCNc1ncnc2c1CN(C1CCCNCC1)C(=O)CN2C (stereo not given),1.99%
16,O=C(O)c1cccc(-c2cnc3ccccc3c2)c1,2.07% [at 146 µM]
17,O=Cc1ccc(-c2cccc(O)c2)cc1,-2.91% [at 233 µM]
18,O=C(c1ccccn1)N1CCn2c(nn(-c3ccc(Cl)cc3)c2=O)C1,-10.8%
19,O=C(O)c1ccc(-c2cnccn2)cc1,-14.5% [at 233 µM]
20,O=C(O)c1cccc(-c2cncc(C(=O)O)c2)c1,-28.7% [at 146 µM]

row,Compound,"activity change, negative = inhibition"
1,Cn1cccc1CN1CCCCC12Cc1ccccc1CNC2=O (stereo not given),242% [at 146 µM]
2,CNC(C)c1ccc(Oc2ccccc2)cc1 (stereo not given),6.86% [at 146 µM]
3,O=C(O)C1=NOC2CN(Cc3c(F)cccc3Cl)CC12 (stereo not given),-9.49% [at 146 µM]
4,Cc1cc(C(=O)N2CCOCC2)c2c(C3CCNCC3)noc2n1,-7.21% [at 146 µM]
5,O=C1NCc2ccccc2CC12CCN(Cc1ccc(Cl)cc1)CC2,-1.13% [at 146 µM]
6,CC(=O)N1Cc2ccccc2CC2(CCN(Cc3ccncc3)C2)C1 (stereo not given),-26.4% [at 146 µM]
7,CN1CCC(C(=O)N2Cc3ccccc3CC3(CCCCN3CC3CCNCC3)C2)CC1 (stereo not given),-19.6%
8,CNCc1ccccc1OC(F)(F)F,-10.2% [at 146 µM]
9,COc1ccc(CC(=O)N2Cc3ccccc3CC3(CCN(CC4CCNC4)C3)C2)cc1 (stereo not given),8.23%
10,CCc1nc2c(c(-c3ccc(OC)cc3)n1)CCN(Cc1ccc(OC)cc1)CC2,-6.42%
11,O=C1NCc2ccccc2CC12CCN(Cc1cc(O)cc(O)c1)C2 (stereo not given),7.36% [at 146 µM]
12,COc1ccc(-c2cc(C(=O)NCC3CC3)c3c(C4CCNC4)noc3n2)cc1 (stereo not given),-24.2%
13,O=C1NC2(Cc3ccccc31)CN(C(=O)c1ccc3c(c1)OCO3)C2,-17.4% [at 146 µM]
14,COc1ccc(N2CC3CCC(C2)N3Cc2ccc(C#N)cc2)cc1,-3.16% [at 146 µM]
15,CCNc1ncnc2c1CN(C1CCCNC1)C(=O)CN2C (stereo not given),-1.16% [at 146 µM]
16,O=C1NCc2ccccc2CC12CCN(Cc1c(Cl)cncc1Cl)C2 (stereo not given),7.44%
17,O=C1NCc2ccccc2CC12CCCN2Cc1cccc(OC(F)(F)F)c1 (stereo not given),-23.8%
18,CCCN1CCC2(Cc3ccccc3CN(C(=O)CCCC(=O)O)C2)C1 (stereo not given),-22.9%
19,CC(=O)Nc1ccc(CN2CCCC23Cc2ccccc2CN(C(=O)CCC(=O)O)C3)cc1 (stereo not given),-10.9%
20,C[S+](=O)([O-])N1Cc2ccccc2CC2(CCCN2CC2CCNCC2)C1 (stereo not given),4.72%
